In the library only some 2.3% were active in any assay of this set; here they are far more common.
GLD-1 TGE inh: GLD-1-TGE RNA interaction inhibition (C. elegans). purified GLD-1 + fluorescein TGE RNA, fluorescence polarization. AID 2280. inhibition, % at 5.96 µM. 320,000 tested, 0.44% active;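 active means percent inhibition above a per-plate cutoff, the plate mean of test compounds plus 3 SD, cut at about 30% in these data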;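 further: 0% = DMSO wells with GLD-1 and probe and 100% = wells lacking GLD-1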
Mcl1-Bid inh: Mcl-1/Bid interaction inhibition | Q07820 | TR-FRET Mcl-1/Bid-Dy647 peptide binding, 1536-well | inhibition, % at 21.7 µM | 220,000 tested, 0.97% active;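 active means compounds that cut the binding signal by more than half at the single screening dose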;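 further: His-tagged Mcl-1 with europium anti-His antibody binding Bid BH3 peptide; 0% = Mcl-1 plus peptide wells and 100% = peptide-only wells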
Target sequence (Q07820 whole entry, looked up): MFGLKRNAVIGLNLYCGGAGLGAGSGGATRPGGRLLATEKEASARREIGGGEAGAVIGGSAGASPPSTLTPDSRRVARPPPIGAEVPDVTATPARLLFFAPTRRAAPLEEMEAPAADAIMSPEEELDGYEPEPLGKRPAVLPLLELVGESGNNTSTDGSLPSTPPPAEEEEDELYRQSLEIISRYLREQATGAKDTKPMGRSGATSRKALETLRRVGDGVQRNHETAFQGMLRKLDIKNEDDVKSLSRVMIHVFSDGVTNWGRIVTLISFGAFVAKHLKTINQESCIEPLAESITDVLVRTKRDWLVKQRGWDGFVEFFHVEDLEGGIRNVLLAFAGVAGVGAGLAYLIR
MCL1-BIM inh: disrupts human MCL1 binding to BIM-BH3 peptide; Q07820; GST-MCL1 / FITC-Bim-BH3 fluorescence polarization; inhibition, % at 10.9 µM; 320,000 tested, 0.68% active; AID 2057;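 active means inhibition above the mean inhibition of all tested compounds plus 3 SD, set per campaign, cut at about 40% in these data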;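 further: 0% = DMSO wells and 100% = unlabeled Bim-BH3 peptide control; higher means more loss of mP so more displacement of Bim peptide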
Mcl1 Noxa PPI: Mcl-1/Noxa interaction inhibition | Q07820 | 220,000 tested, 1.5% active | inhibition, % at 21.7 µM | TR-FRET Mcl-1/Noxa peptide binding, 2 h;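 active means compounds that cut the protein-peptide binding signal by more than 50% relative to plate controls in a single-dose test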;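 further: His-tagged Mcl-1 with rhodamine Noxa BH3 peptide and terbium anti-His antibody; 0% = Mcl-1 plus Noxa peptide wells and 100% = peptide-only wells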
Bim-Mcl-1: inhibitors of Bim-Mcl-1 interaction, human; Q07820; Bead-based flow cytometry, Bim peptide-Mcl-1 binding; inhibition, % at 10 µM; 190,000 tested, 0.1% active; AID 1009; in the data active means inhibition above about 40%;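 further: 0% = no compound tracer wells and 100% = peptide blocker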
Bcl-xL primary: blocks human Bcl-xL binding to Bim BH3 peptide. inhibition, % at 10.9 µM. AID 2129. 320,000 tested, 0.7% active. GST-Bcl-xL / FITC-Bim BH3 peptide fluorescence polarization. Q07817;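 active means inhibition above the mean of all tested compounds plus 3 SD, cutoff set per campaign, cut at about 30% in these data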;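 further: 0% = DMSO wells and 100% = unlabeled Bim-BH3 peptide competitor; inhibitors lower millipolarization by displacing the labeled peptide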
Target sequence (Q07817 whole entry, looked up): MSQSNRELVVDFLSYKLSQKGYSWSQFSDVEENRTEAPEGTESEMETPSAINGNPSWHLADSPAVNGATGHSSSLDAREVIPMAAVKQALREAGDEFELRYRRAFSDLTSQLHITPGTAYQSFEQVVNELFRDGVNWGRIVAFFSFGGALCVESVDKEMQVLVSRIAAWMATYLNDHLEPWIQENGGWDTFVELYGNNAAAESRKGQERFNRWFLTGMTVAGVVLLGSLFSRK
Numbers without * were called inactive; · = no result shown.

SMILES	GLD-1 TGE inh	Mcl1-Bid inh	MCL1-BIM inh	Mcl1 Noxa PPI	Bim-Mcl-1	Bcl-xL primary
CN(C)S(=O)(=O)c1cccc(N=c2scc(-c3ccc4c(c3)NC(=O)CO4)n2CC2CCCO2)c1 (stereo unspecified)	2.1	74.2*	3.0	-2.8	-1.0	8.4
CCOC(=O)CN1NC2(CCCCCC2)NC1=S	-0.6	-40.9	2.4	-14.6	·	7.5
O=c1nc(/C=C/c2cc([N+](=O)[O-])ccc2Cl)cc(C(F)(F)F)[nH]1	-1.4	2.1	7.8	13.2	2.0	7.7
O=C(Cn1cnc2ccccc2c1=O)NCc1cccs1	3.3	2.1	0.8	9.1	0.0	-1.6
O=C(Cc1cccs1)Nc1ccc(-c2nnn(CC(=O)N3CCOCC3)n2)cc1	1.9	-35.9	37.1	55.7*	-2.0	10.0
O=C1NC(=S)S/C1=C\C=C\c1ccc([N+](=O)[O-])o1	·	20.9	·	103.0*	·	·
Cc1ccc(C(=O)OCC(=O)Nc2ccc(N(C)C)cc2)cc1NC(=O)c1ccco1	-2.8	-50.2	-5.6	79.2*	0.0	5.2
N#C/C(=C(/O)c1ccc([N+](=O)[O-])cc1)c1nc2ccccc2[nH]1	0.5	-5.2	4.2	17.4	·	-0.4
COc1ccc(N(C(=O)c2snc(C(N)=O)c2N)C(C(=O)NC2CCCCC2)c2ccc(F)cc2)c(OC)c1 (stereo unspecified)	-2.2	·	5.5	·	·	3.2
COc1cccc(/C=N/Nc2nn3cnnc3c3ccccc23)c1	-0.2	-2.4	4.0	·	17.0	-1.4
Cc1cc(C(=O)OCC(=O)NC2CCCCC2C)c2ccccc2n1 (stereo unspecified)	3.5	·	·	·	·	·
SC(COCc1ccccc1)CN1CCN(Cc2ccc3c(c2)OCO3)CC1 (stereo unspecified)	0.7	-55.0	7.1	-5.0	-1.0	10.0
CN1/C(=C/C=C(C#N)C#N)C(C)(C)c2ccccc21	-113.7	-19.0	13.2	19.9	0.0	47.3*
COc1ccccc1NC(=O)C(=O)c1cn(CC(=O)N2CCCC2)c2ccccc12	-7.6	·	-4.6	·	·	0.3
CCN1C2OC3OC4C(OC3OC2N(CC)S1(=O)=O)N(CC)S(=O)(=O)N4CC (stereo unspecified)	0.8	-6.6	2.0	5.1	-1.0	2.1
N#Cc1ccsc1NC(=O)CN1CCN(c2ccc(O)cc2)CC1	3.5	-29.8	6.5	71.5*	-6.0	11.0
COc1ccc(C2C(C#N)=C(C)NC3=C2S(=O)(=O)c2ccccc23)cc1 (stereo unspecified)	5.3	-3.3	5.1	6.5	48.0*	4.8
C/C(=C\c1ccco1)CN1CCN(Cc2ccc(C)o2)C(CCO)C1 (stereo unspecified)	5.8	-71.1	0.5	-2.1	0.0	-0.1
Cc1ccc(NC(=O)C2CCCN(S(=O)(=O)c3c(C)noc3/C=C/N(C)C)C2)c(C)c1 (stereo unspecified)	-20.5	·	-23.6	·	·	-20.4
O=C(O)CCc1nn2c3ccccc3n(CC(=O)c3ccccc3)c2nc1=O	-1.1	73.6*	-4.4	28.5	3.0	1.0
O=S(=O)(c1ccc(Oc2ccc(-c3nnco3)cc2)nc1)N1CCC(Cc2ccccc2)CC1	1.1	59.2*	-5.1	-75.4	-1.0	-0.4
O=C(NN1C(=O)c2ccccc2NC1c1ccc([N+](=O)[O-])o1)c1ccc([N+](=O)[O-])cc1 (stereo unspecified)	-3.2	-28.8	-2.3	13.3	1.0	-3.4
CC1(c2ccccc2)NC(=O)N(CC(=O)Nc2cc3c(cc2Br)OCCO3)C1=O (stereo unspecified)	0.1	·	-4.3	·	·	-9.7
Cc1nnc(Sc2cc(NCCCO)c([N+](=O)[O-])c3nonc23)s1	·	-79.3	·	78.8*	-3.0	·
COc1ccc(-n2c(SCC(=O)NCC3CCCO3)nc3c(c2=O)SCC3)cc1 (stereo unspecified)	-0.9	·	1.9	·	·	3.8
SMILES	GLD-1 TGE inh	Mcl1-Bid inh	MCL1-BIM inh	Mcl1 Noxa PPI	Bim-Mcl-1	Bcl-xL primary
Cc1[nH]n(-c2ncc(-c3ccccc3)s2)c(=O)c1C(c1ccc(Cl)cc1)C(C#N)C#N (stereo unspecified)	-0.3	18.0	10.4	80.7*	0.0	12.5
CC(C)c1ccc(C(O)P(=O)(OC2CCCCC2)OC2CCCCC2)cc1 (stereo unspecified)	22.1	-8.1	27.3	-14.6	·	35.2*
COC(=O)C(Cc1ccccc1)NC(=O)c1ccc(C)cc1 (stereo unspecified)	-4.0	-29.3	14.0	19.1	-3.0	4.6
CC(=O)n1c2ccccc2c2ccccc21	2.7	-9.8	4.8	-12.2	-1.0	0.3
CCCOC(=O)C1=C(C)NC2=C(C(=O)C(C(=O)OC)C(C)C2)C1c1ccc(N(CC)CC)cc1 (stereo unspecified)	9.4	-18.9	8.1	48.4	0.0	2.1
Cc1ccc(CNC(=O)CSc2ccsc2[N+](=O)[O-])cc1	4.6	-15.8	5.0	15.0	0.0	6.0
CC1CC(C)CN(CCOCCSc2ccccc2)C1 (stereo unspecified)	2.5	69.0*	7.3	17.7	-5.0	6.6
COc1ccc(CN2CCN(S(=O)(=O)c3ccccc3)CC2)cc1Br	-5.7	63.8*	6.8	48.0	-1.0	5.6
c1ccc2c(-n3cnnn3)cccc2c1	10.3	3.1	10.7	-4.5	-1.0	13.2
COc1cc(/C=C2\S/C(=N/S(=O)(=O)c3ccccc3)NC2=O)c([N+](=O)[O-])cc1OC	17.1	14.2	37.9	57.0*	·	36.9*
COc1ccc(N2C(=O)[C@H]3[C@@H](C2=O)C2c4ccccc4C=NN2[C@H]3C(=O)C(C)(C)C)cc1 (stereo partly specified)	4.1	-16.1	4.0	19.7	·	1.3
Cc1ccc(C)c(N2CCN(C(=O)c3cc4ccccn4n3)CC2)c1	24.5	-8.9	44.1*	-2.3	-4.0	49.3*
COc1cc(SC)ccc1C(=O)N1CCc2ccccc21	-3.7	·	-1.8	·	·	-3.0
O=C(O)Cc1ccc(NS(=O)(=O)c2ccccc2Cl)cc1	-9.6	-4.9	-1.4	14.3	-2.0	6.9
CC(C)(C)c1ccc(/C=N/NC(=S)Nc2cccnc2)cc1	0.8	-91.3	-3.1	-22.9	-1.0	5.6
CCOC(=O)c1c(NC(=O)N/N=C/c2ccc(O)c(OC)c2)sc(C(C)=O)c1C	1.8	71.3*	0.4	84.4*	·	3.5
Cc1cc(C)nc(N/N=C/C2=C(N3CCOCC3)C(=C\c3ccc(Cl)cc3)/CC2)n1	7.7	-116.9	-5.2	36.0	-5.0	-2.2
Cc1nc2ccccc2[nH]c1=O	6.4	59.3*	7.9	12.3	·	5.4
Cn1c(=S)[nH]c2scc(-c3cccs3)c2c1=O	·	-47.1	·	64.1*	0.0	·
c1cncc(-c2nc(NCc3ccco3)c3ccccc3n2)c1	-2.7	53.2*	1.0	50.6*	-2.0	2.3
O=C(COC(=O)c1c2c(nc3ccccc13)/C(=C/c1ccco1)CC2)NC1CCCC1	·	-4.7	·	98.3*	5.0	·
O=C(O)c1ccc(-n2cc(-c3cc4ccccc4oc3=O)[nH]c2=S)cc1	·	-28.9	·	50.5*	0.0	·
c1cc(CNCCCN2CCOCC2)ccn1	-3.0	-6.0	-2.3	10.3	-3.0	1.6
O=S(=O)(Nc1ccncc1)c1ccccc1	-0.5	15.4	-1.1	0.5	-1.0	-1.9
Cc1noc(C)c1S(=O)(=O)NC1CCN(Cc2ccccc2)CC1	9.4	-12.9	31.9	-13.3	0.0	34.7*
O=C(OCc1cccc(F)c1)c1ccc2c(=O)n3c(nc2c1)CCC3	-1.2	61.3*	-14.5	-3.3	·	-20.2

High-throughput results: PubChem BioAssay, several laboratories
